# In PubChem BioAssay (NCI):
# Compounds without any hit were thinned out: in the full panel of roughly 83,000, 20% have a hit.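 Cell lines were cultured in 96-well plates, exposed to a single compound concentration, and assessed for percent growth 48 hours later.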 Unmarked numbers belong to inactive results. Calls of active or inactive are those of the source.
# System: COLO 205 colon
# Assay: NCI-60 one-dose screen, 48 h (100 = growth as untreated, 0 = no growth, -100 = all killed)
# Conditions: 10 µM
# Experimental: Cells are grown in 96 well plates and exposed to the test compound for 48 hours. Compounds are tested at a single concentration, which is 10^-5 M for most compounds. The reported endpoint is percent growth (GI% or GIPRCNT), where numbers from 0 - 100% represent growth inhibition, and numbers from -100% - 0 represent cell death. For example, a value of 40 represents 60% growth inhibition. A value of 0 means no net growth occurred over the course of the experiment. A value of -40 indicates 40% of cells at the beginning of the experiment died by the end of the experiment. A value of -100 means all cells are dead at the end of the experiment.
# NCI-60 Human Tumor Cell Lines Screen was performed using the standard one-dose NCI protocol, which is described in more detail at https://dtp.cancer.gov/discovery_development/nci-60/default.htm.
# Compounds with GIPRCNT values below 10 were considered active. Activity score was based on GIPRCNT using the following formula: […]
# Score is 0 for GIPRCNT values of 100 or above, 50 for GIPRCNT values of 0, and 100 for GIPRCNT values of -100.
row,SMILES,growth
1,COc1cccc(O)c1/C=C1\SCc2cc3c(OC)cccc3[o+]c21,140%
2,COc1ccc(C2c3sc4ccc(C)cc4c3Oc3nc[nH]c(=O)c32)cc1 (stereo not given),103%
3,COc1cc(Nc2nc(O)c(/C=C3\C=Nc4ccccc43)s2)cc(OC)c1OC,-5.44% (active)
4,O=C(CSc1nc2ccccc2c(=O)n1-c1ccc(Cl)cc1)Nc1ccc(-c2nc3ccc([N+](=O)[O-])cc3[nH]2)cc1,11%
5,O=C(CN1CCN(c2ncnc3c2cnn3-c2ccccc2)CC1)Nc1ccc(Br)cc1,70.6%
6,CC1(C)CC(=O)C2=C(C1)N(Cc1ccc(C(=O)O)cc1)C1=C(C(=O)CC(C)(C)C1)C2c1ccc(Cl)cc1,121%
7,COc1ccc(Cn2cc(C#N)c(N)c2C(C)=O)c(OC)c1,125%
8,Cn1cc(-c2cc(N)n3nc(-c4cn(C)c5ccccc45)cc3n2)c2cc(F)ccc21,-82.3% (active)
9,O=C(CC(=O)Nc1ccc(Oc2ncnc3scc(Nc4n[nH]c(=S)s4)c23)cc1)Nc1ccc(Br)cc1,107%
10,COc1ccc(C2c3sc4ccc(C)cc4c3Oc3nc(N)nc(N)c32)cc1 (stereo not given),93.7%
11,Cn1cc(-c2nnc(N)nc2-c2c[nH]c3ccc(F)cc23)c2cc(Br)cnc21,72.6%
12,CC1[C@H]2[C@H](C[C@H]3[C@@H]4CC=C5c6sc(Nc7cccc(Cl)n7)nc6CC[C@]5(C)[C@H]4CC[C@@]32C)O[C@]12CC[C@@H](C)CO2 (stereo not given in full),70.2%
13,CCOc1ccc(/C=N/NC(=O)Cn2nc(Cc3ccc(OC)cc3)c3onc(C)c3c2=O)cc1,50.4%
14,Cn1cc(-c2nc(N)nnc2-c2c[nH]c3ccccc23)c2cc(Br)cnc21,-75.9% (active)
15,O=C(c1ccc(F)cc1)C(c1c[nH]c2ccccc12)c1c[nH]c2ccccc12,97.7%
16,CCOC(=O)C1=C(N)N(c2ccc(C)cc2)C2=C(C(=O)CC(C)(C)C2)C1c1ccccc1Br (stereo not given),62.7%
17,COc1ccccc1-n1cc(C#N)c(N)c1C(=O)c1ccc(Cl)cc1Cl,19.6%
18,Cn1cc(/C=C(/SS/C(=C/c2cn(C)c3cccc(C(=O)O)c23)C(=O)O)C(=O)O)c2c(C(=O)O)cccc21,112%
19,Fc1ccc(-c2csc(Nc3cccc(Nc4nc(-c5ccc(F)cc5)cs4)c3)n2)cc1,75.7%
20,O=C(Nc1ccc(OCc2ccc(F)cc2)cc1)Nc1ccc(Cl)c(C(F)(F)F)c1,-79.2% (active)

row,SMILES,growth
1,Cc1cc(N=C2NC(=O)/C(=C/c3cc(C(C)(C)C)c(O)c(C(C)(C)C)c3)S2)n[nH]1,-9.38% (active)
2,Nc1nnc(-c2c[nH]c3ncc(Br)cc23)c(-c2c[nH]c3ccc(Br)cc23)n1,0.336% (active)
3,CC1(C)CC[C@]2(C(=O)O)CC[C@]3(C)C(=CCC4[C@@]5(C)C[C@@H](O)[C@@H]6OC(c7cccc(F)c7)OC[C@@]6(C)C5CC[C@]43C)C2C1 (stereo not given in full),15.2%
4,COc1cc2oc(-c3cccc(C(=O)Nc4ccc(Cl)cc4)c3)cc(=O)c2c(OCCNC(=O)[C@@H](N)CO)c1OC,40.9%
5,Fc1ccc(/C=C/c2nc3ccccc3n3c(-c4ccc(Cl)cc4)nnc23)cc1,67.8%
6,O=C(Nc1ccc(Oc2ncnc3scc(Nc4n[nH]c(=S)s4)c23)cc1)C1(C(=O)Nc2cccc(C(F)(F)F)c2)CC1,101%
7,Cc1ccc2c(c1)C(=O)/C(=C/c1c[nH]c3ccccc13)S2,67.8%
8,COC(=O)CNC(=O)COc1c(OC)c(OC)cc2oc(-c3cccc(C(=O)Nc4ccc(Cl)cc4)c3)cc(=O)c12,31%
9,COc1ccc2[nH]cc(-c3nc(N)nnc3-c3cn(C)c4ncc(Br)cc34)c2c1,-73.9% (active)
10,COc1ccc(Cc2nn(CC(=O)N/N=C/c3ccc(Br)cc3)c(=O)c3c(C)noc23)cc1,52.2%
11,COc1ccc(C2OC[C@@]3(C)C4CC[C@]5(C)C(CC=C6C7CC(C)(C)CC[C@]7(C(=O)O)CC[C@]65C)[C@@]4(C)C[C@@H](O)[C@@H]3O2)cc1 (stereo not given in full),78.8%
12,O=C1NC2C=CC=CC2/C1=C1/SC(=S)N(C2CC(=O)N(c3ccc(Br)cc3)C2=O)C1=O (stereo not given),104%
13,Cc1ccc(COc2ccc(NC(=O)Nc3ccc(Cl)c(C(F)(F)F)c3)cc2)cc1,76.8%
14,C#C[C@]1(O)CC[C@H]2[C@@H]3CC=C4c5sc(Nc6ccc(N(C)C)cc6)nc5CC[C@]4(C)[C@H]3CC[C@@]21C,-28.6% (active)
15,CCOC(=O)c1ccc(NC(=O)CSC(CC(=O)c2sc(Nc3ccccn3)nc2C)c2ccccc2F)cc1 (stereo not given),-34.1% (active)
16,COc1ccc(OC)c(-n2cc(C#N)c(N)c2C(=O)c2ccc(Cl)cc2Cl)c1,32.6%
17,O=C(c1ccccc1)c1ccc2nc(-c3ccccc3Br)[nH]c2c1,-75.5% (active)
18,O=C1S/C(=C\c2ccc([N+](=O)[O-])cc2)C(=O)N1CCN1CCCCC1,113%
19,Cc1ccc(S(=O)(=O)N2CCN(S(=O)(=O)c3oc(-c4ccccc4)nc3C#N)CC2)cc1,92.3%
20,Cc1cc(N=C2NC(=O)S/C2=C\c2ccc(F)cc2)n[nH]1,19.2%
